Results on 8 compounds are retold here after ChEMBL document CHEMBL1961873, “Compounds: GSK PKIS; Assays: Nanosyn kinase panel” (2012).

Test [1] has as its target T1, Serine/threonine-protein kinase Nek9 (Homo sapiens) (UniProt Q8TD19).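 Also: each value is a mean percent inhibition of NEK9.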
T1 sequence (whole entry): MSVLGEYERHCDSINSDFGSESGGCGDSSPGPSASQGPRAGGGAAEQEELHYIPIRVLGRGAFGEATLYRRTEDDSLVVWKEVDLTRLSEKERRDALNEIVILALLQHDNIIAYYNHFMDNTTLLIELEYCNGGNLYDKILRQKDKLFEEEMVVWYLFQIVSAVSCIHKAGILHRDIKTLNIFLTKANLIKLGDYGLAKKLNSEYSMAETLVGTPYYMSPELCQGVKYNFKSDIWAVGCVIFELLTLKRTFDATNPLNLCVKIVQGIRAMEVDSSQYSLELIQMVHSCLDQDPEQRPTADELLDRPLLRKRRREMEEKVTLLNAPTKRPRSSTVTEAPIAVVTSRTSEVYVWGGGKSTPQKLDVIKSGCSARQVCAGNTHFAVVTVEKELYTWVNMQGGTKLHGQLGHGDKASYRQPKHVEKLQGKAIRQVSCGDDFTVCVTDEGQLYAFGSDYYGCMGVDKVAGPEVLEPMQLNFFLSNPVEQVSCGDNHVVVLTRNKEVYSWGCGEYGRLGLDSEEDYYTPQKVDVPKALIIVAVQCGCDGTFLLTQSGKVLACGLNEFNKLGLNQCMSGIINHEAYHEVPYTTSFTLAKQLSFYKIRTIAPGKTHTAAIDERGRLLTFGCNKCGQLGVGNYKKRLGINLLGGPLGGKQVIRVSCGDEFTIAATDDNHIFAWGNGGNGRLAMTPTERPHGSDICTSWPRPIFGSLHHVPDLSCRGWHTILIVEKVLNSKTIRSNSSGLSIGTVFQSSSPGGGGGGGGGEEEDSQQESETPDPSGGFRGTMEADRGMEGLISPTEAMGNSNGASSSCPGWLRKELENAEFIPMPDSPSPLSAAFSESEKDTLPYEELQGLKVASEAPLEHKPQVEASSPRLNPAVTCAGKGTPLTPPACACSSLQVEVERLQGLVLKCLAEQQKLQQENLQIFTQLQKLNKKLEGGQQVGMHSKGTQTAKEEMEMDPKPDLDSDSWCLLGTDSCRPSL
As to conditions: at 1 µM.

The target of test [2] is Serine/threonine-protein kinase PLK1 (Homo sapiens) (UniProt P53350). As to conditions: at 0.1 µM.
Sequence of Serine/threonine-protein kinase PLK1 (Homo sapiens) (P53350 whole entry): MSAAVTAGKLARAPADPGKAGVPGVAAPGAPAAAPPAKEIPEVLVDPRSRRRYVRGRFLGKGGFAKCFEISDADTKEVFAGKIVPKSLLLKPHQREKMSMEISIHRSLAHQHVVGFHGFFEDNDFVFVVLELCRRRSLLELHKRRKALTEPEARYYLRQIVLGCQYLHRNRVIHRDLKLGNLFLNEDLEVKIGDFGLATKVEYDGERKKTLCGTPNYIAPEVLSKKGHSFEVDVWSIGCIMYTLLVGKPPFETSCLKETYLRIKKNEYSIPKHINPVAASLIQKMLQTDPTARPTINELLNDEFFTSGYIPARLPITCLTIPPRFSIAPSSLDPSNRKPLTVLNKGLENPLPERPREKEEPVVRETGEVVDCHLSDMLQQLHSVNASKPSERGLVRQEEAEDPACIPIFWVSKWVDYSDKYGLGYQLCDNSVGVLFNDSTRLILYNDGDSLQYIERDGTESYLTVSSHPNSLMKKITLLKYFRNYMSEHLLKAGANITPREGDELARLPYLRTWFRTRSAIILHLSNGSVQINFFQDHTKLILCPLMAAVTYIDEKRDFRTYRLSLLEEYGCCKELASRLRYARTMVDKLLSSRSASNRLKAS
Test [3] has the same target. As to conditions: at 1 µM.
For test [4], the target named is T2, Dual specificity protein kinase TTK (Homo sapiens) (UniProt P33981).
T2 sequence (whole entry): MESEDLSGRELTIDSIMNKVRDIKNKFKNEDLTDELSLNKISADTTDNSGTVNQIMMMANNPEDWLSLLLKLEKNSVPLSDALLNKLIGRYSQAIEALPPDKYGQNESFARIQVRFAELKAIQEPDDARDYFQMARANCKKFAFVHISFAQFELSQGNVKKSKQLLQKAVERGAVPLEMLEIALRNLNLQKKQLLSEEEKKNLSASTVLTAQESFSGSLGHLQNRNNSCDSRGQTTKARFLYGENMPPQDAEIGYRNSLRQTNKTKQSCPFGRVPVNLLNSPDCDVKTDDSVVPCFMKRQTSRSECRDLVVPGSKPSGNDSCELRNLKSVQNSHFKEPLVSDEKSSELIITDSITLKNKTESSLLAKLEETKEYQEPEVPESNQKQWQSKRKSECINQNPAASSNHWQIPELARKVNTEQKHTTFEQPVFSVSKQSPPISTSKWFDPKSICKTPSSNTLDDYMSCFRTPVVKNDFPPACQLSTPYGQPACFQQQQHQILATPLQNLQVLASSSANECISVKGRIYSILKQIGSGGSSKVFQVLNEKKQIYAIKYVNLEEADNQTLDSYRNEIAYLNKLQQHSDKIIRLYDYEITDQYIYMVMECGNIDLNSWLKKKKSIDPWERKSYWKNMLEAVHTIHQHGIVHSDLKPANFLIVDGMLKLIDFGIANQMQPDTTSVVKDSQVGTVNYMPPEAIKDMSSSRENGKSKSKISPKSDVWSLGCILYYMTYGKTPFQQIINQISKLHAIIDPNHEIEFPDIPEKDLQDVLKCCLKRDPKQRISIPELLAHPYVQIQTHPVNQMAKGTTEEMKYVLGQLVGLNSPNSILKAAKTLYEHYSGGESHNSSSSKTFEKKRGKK
As to conditions: at 0.1 µM.

In test [5] the test system is T3, Receptor-type tyrosine-protein kinase FLT3 (Homo sapiens), P36888 [D835Y].
T3 sequence (whole entry): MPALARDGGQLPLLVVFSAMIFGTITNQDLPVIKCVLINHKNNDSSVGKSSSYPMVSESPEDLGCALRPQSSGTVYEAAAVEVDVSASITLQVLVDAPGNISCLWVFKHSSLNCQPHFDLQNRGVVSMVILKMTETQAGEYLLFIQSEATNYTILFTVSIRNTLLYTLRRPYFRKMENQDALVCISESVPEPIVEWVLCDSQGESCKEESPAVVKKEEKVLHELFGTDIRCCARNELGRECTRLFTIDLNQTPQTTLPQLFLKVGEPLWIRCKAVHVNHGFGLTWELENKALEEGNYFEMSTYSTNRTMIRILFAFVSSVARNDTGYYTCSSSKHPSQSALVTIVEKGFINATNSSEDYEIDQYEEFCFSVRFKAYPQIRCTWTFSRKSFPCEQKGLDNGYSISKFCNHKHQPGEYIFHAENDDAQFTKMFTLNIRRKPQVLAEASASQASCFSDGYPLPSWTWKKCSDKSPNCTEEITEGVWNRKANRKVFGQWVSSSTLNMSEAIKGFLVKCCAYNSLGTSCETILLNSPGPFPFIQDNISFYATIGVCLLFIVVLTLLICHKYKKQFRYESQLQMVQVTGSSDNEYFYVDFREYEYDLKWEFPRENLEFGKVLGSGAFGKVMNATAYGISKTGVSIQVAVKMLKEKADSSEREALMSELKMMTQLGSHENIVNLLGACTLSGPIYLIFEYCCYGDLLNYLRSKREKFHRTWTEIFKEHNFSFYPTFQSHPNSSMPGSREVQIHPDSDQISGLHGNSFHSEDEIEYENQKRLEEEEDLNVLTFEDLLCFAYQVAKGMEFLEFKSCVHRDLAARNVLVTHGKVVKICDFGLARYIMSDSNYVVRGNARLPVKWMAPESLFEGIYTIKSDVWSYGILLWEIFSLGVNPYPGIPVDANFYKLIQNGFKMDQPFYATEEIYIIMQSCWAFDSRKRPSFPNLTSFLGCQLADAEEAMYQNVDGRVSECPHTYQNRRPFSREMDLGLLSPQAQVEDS
As to conditions: at 1 µM.

Test [6] addresses Vascular endothelial growth factor receptor 3 (Homo sapiens) (UniProt P35916). As to conditions: at 0.1 µM.
For test [7] the target is unchanged. As to conditions: at 1 µM.
For test [8], the target named is Macrophage colony-stimulating factor 1 receptor (Homo sapiens) (UniProt P07333). As to conditions: at 0.1 µM.
Sequence of Macrophage colony-stimulating factor 1 receptor (Homo sapiens) (P07333 whole entry): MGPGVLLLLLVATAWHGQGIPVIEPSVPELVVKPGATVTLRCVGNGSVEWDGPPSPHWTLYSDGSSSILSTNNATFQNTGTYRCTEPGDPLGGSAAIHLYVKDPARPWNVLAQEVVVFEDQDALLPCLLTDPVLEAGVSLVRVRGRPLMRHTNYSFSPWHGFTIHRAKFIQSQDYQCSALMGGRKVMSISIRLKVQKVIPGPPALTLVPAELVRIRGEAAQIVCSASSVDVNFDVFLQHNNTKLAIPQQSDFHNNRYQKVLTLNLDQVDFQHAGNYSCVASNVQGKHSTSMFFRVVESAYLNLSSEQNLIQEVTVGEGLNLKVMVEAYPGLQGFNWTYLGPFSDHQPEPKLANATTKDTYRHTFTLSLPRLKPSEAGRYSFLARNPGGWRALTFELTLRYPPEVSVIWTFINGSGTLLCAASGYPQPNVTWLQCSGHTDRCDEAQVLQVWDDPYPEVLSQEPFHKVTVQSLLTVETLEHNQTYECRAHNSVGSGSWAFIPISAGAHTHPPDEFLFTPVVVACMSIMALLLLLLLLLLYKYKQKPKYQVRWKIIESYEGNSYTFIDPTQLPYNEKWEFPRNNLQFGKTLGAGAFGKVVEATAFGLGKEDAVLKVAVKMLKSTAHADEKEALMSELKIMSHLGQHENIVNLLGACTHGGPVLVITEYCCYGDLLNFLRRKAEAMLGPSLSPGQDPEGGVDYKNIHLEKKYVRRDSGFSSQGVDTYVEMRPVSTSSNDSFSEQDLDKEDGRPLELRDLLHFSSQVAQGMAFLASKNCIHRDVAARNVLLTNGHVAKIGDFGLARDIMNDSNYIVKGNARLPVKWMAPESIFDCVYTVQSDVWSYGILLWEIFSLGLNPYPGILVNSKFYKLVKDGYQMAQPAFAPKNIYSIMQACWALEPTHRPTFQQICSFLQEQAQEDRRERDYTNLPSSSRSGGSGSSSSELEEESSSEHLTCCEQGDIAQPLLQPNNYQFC
Test [9] shares this target. As to conditions: at 1 µM.
In test [10] the target is Tyrosine-protein kinase Fyn (Homo sapiens) (UniProt P06241). As to conditions: at 0.1 µM.
Sequence of Tyrosine-protein kinase Fyn (Homo sapiens) (P06241 2-537 limits assumed): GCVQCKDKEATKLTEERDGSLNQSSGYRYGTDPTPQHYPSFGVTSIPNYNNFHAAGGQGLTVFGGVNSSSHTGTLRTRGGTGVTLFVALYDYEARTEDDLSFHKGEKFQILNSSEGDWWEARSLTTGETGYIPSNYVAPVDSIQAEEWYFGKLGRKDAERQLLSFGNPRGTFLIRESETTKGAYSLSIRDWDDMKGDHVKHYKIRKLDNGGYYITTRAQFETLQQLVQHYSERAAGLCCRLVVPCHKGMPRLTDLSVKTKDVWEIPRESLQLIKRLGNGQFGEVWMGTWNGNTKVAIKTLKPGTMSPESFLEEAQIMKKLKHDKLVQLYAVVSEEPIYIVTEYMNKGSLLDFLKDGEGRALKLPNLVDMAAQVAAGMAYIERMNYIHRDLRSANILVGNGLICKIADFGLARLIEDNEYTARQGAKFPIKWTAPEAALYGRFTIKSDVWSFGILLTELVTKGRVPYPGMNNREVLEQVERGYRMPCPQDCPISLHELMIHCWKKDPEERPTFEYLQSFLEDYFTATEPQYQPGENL

What is called inhibition is the change of the read-out against control, counted positive when it falls.

Sequence of Vascular endothelial growth factor receptor 3 (Homo sapiens) (P35916 whole entry): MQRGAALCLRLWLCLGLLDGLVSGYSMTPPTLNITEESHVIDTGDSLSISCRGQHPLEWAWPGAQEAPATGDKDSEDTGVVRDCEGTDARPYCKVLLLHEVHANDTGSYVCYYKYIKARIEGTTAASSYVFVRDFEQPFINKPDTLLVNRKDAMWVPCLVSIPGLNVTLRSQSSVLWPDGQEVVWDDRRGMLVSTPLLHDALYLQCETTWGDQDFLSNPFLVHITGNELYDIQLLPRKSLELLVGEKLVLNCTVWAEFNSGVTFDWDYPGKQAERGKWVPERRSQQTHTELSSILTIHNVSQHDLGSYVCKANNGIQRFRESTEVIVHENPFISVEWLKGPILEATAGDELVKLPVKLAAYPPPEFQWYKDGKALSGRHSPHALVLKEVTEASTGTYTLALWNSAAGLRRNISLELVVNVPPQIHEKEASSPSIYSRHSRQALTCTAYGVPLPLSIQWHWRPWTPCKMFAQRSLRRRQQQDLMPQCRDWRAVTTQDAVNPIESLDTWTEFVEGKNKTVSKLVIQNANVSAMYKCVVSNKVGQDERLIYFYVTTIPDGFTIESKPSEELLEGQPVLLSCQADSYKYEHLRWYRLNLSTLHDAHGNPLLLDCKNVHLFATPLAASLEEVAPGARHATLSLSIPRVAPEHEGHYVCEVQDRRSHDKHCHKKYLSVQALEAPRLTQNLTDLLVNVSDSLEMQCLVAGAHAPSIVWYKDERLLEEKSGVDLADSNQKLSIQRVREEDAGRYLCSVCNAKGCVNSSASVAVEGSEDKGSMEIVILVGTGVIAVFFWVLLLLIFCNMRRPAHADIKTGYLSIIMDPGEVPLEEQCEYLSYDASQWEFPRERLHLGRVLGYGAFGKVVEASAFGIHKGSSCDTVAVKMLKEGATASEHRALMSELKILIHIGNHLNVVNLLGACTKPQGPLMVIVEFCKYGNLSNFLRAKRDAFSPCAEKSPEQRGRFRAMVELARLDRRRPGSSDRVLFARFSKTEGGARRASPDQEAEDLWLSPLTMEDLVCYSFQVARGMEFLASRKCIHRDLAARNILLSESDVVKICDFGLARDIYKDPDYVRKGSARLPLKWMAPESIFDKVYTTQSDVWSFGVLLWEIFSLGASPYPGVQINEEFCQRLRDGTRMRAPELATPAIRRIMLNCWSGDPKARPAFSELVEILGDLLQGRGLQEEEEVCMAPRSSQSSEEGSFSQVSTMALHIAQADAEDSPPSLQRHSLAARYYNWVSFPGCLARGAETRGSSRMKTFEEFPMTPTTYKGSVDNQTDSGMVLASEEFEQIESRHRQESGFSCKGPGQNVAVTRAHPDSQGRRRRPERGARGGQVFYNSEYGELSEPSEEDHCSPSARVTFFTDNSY

As for `CCn1c(-c2nonc2N)nc2c(C#CC(C)(C)O)nc(OC[C@H](N)c3ccccc3)cc21`, the inhibition amounted to 3.62% in test [1]; 3.81% in test [2]; 7.68% in test [3]; 7.61% in test [4]; 1.02% in [5]; 16.6% in test [6]. For the same compound, the inhibition in [7] is 62.6%; in [8] it was 3.84%; in [9], 5.51%; in test [10], 2.39%.
As for `CCCN1CCC(c2ccc(Nc3nc(Nc4cc(F)ccc4C(N)=O)c4cc[nH]c4n3)c(OC)c2)CC1`, the inhibition in [1] is 32.5%; in [2], 12.5%; in [3], 49.8%; in test [4], 81.5%; in test [5], 56%; in test [6], -1.93%. The inhibition in test [7] was determined as 2.22%; in test [8], 34.3%; in test [9] it was 81.5%; in [10], 3.91%.
As for `Nc1nc(-c2ccc(F)cc2)c(-c2ccc3ncccc3n2)s1`, the inhibition stood at 11.1% in [1]; 3.57% in [2]; 6.9% in test [3]; 9.86% in test [4]; 6.56% in test [5]; 4.58% in test [6]. Moreover, the inhibition stood at 11.6% in test [7], 3.44% in test [8], 7.59% in test [9] and 2.8% in test [10].
For the compound `CS(=O)(=O)CCNCc1coc(-c2ccc3ncnc(Nc4ccc(OCc5ccccc5)cc4)c3c2)c1`, the inhibition in [1] is 15.4%; in test [2] it was 4.26%; in test [3], 5.02%; in test [4], 5.49%; in test [5] it was 4.15%; in test [6], 4.45%. Further, the inhibition in [7] was found to be 2.92%; in test [8] it was 0.22%; in [9], 7.42%; in [10] it was 1.47%.
In the case of `Cc1cccc(Nc2ncc(-c3ccccc3)o2)c1`, the inhibition was 4.73% in [1]; 2.24% in [2]; 6.33% in test [3]; 6.38% in test [4]; 18.6% in test [5]; 5.49% in [6]. Further, the inhibition in test [7] is 9.11%; in test [8] it was 9.54%; in test [9], 25.7%; in test [10] it was 3.07%.
With `CCNC(=O)O[C@H]1CN[C@H](C#Cc2cc3ncnc(Nc4ccc(OCc5cccc(F)c5)c(Cl)c4)c3s2)C1`, the inhibition came to 4.6% in [1]; 3.22% in [2]; 3.29% in test [3]; 2.67% in test [4]; 2.57% in test [5]; 5.21% in test [6]. Besides, the inhibition is -0.66% in test [7], 3.01% in test [8], 2.53% in test [9] and 3.33% in [10].
For the compound `COC(=O)Nc1nc2ccc(Oc3ccc(NC(=O)Nc4cccc(Cl)c4)cc3)cc2[nH]1`, the inhibition in [1] was 2.84%; in [2], -0.55%; in test [3], 0.69%; in test [4] it was 2.99%; in test [5] it was 1.8%; in test [6] it was 4.07%. For the same compound, the inhibition amounted to 9.34% in test [7], 16.5% in test [8], 45.2% in test [9] and 0.86% in [10].
For the compound `COC(=O)c1sc(-n2cnc3cc(OC)c(OC)cc32)cc1OCc1ccccc1C(F)(F)F`, the inhibition is 7% in [1]; 3.92% in [2]; 14.4% in test [3]; 12.7% in test [4]; 0.96% in test [5]; 8.44% in [6]. The inhibition was determined as 50.2% in test [7], 16.2% in [8], 60.9% in test [9] and 15.6% in [10].
